Source: PubChem
RE007 growth inh – qHTS Assay for Inhibitors of the HIV-1 protein Vpr | S. pombe RE007 Vpr strain, BacTiter-Glo ATP luminescence, 24 h | Potency, µM (series often up to 92.2 µM), without a hit: top-dose activity change, negative = less growth, most hits filed as inhibitors | actives 0.21% (n = 360,000); active = well fitted falling curve with a large enough effect; inconclusive = small, poorly fitted or top-dose-only effect; inactive = no such curve, though single readings can be large or run the other way; note: potency is the fitted concentration of half-maximal effect; % is set by controls: 0 for no effect and ±100 for the full control effect; nearly all actives have a fitted effect of over 50% in size
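Fission yeast strain RE007, carrying one chromosomally integrated HIV-1 vpr copy, was seeded at OD 0.01 in PMG+AL medium with 23 nL pinned compound. After 24 h at 30 °C and 99% humidity, viability was read by BacTiter-Glo luminescence.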
CHX counter – Cycloheximide Counterscreen for Small Molecule Inhibitors of Shiga Toxin; cell reporter, cycloheximide protein synthesis inhibition counterscreen; max response, %; actives 12% (n = 300,000); AID 2314, 2010; in the data active = max response mostly above about 13%, no sharp cut-off; inactive = mostly below about 14%; note: read at 38.3 µM for the half of the compounds with a filed dose; 0% is about no effect
TbPYK inhibitor – qHTS of Trypanosoma Brucei Inhibitors. pyruvate kinase (Trypanosoma brucei), Q57TT1. TbPYK enzyme, Kinase-Glo Plus ATP luminescence, 45 min. Potency, µM (highest dose often 76.8 µM), for the others: at the highest dose activity, negative = inhibition, most hits filed as inhibitors. actives 0.12% (n = 410,000). AID 624173, 2012; note: potency is the fitted concentration of half-maximal effect; % is set by controls: 0 for no effect and ±100 for the full control effect; nearly all actives have a fitted effect of over 50% in size
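In this concentration-response screen, enzyme-free wells defined baseline while DMSO plates tracked drift. Each reaction combined TbPYK, substrate, compound and 130 uM ADP for 45 min at room temperature. Kinase-Glo Plus luminescence gave the signal.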
LmPK inhibitor – qHTS Assay for Inhibitors of Leishmania Mexicana Pyruvate Kinase (LmPK); purified LmPK, Kinase-Glo ATP luminescence, 1 h; Potency, µM (top dose mostly 57.5 µM), without a hit: at the top dose activity change, negative = inhibition, usual class: inhibitors; actives 0.37% (n = 290,000); AID 1721, 2009; note: potency is the fitted concentration of half-maximal effect; % is set by controls: 0 for no effect and ±100 for the full control effect
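qHTS format; LmPK 0.1 nM; substrates PEP 0.5 mM and ADP 0.1 mM. One-hour room-temperature incubation, then coupled luciferase luminescence; 0.5 nM enzyme wells mark activation.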
Shiga toxin inh – A qHTS for Small Molecule Inhibitors of Shiga Toxin; Vero cells, Shiga toxin protein synthesis inhibition reporter; inhibition, % at 38.7 µM; actives 9.2% (n = 290,000); in the data active = inhibition mostly above about 28%, no sharp cut-off; inactive = mostly below about 43%; note: 0% is about no effect
FBPA Giardia inh – qHTS Assay for Inhibitors of Fructose-1,6-bisphosphate Aldolase from Giardia Lamblia. AID 2451, 2010. Potency, µM (highest dose often 59.6 µM), for inactives: at the top dose activity, negative = inhibition, usual class: inhibitors. actives 0.71% (n = 290,000). purified Giardia FBPA. A8B2U2; note: potency is the fitted concentration of half-maximal effect; % is set by controls: 0 for no effect and ±100 for the full control effect; nearly all actives have a fitted effect of over 55% in size
Target sequence (A8B2U2 whole entry, looked up): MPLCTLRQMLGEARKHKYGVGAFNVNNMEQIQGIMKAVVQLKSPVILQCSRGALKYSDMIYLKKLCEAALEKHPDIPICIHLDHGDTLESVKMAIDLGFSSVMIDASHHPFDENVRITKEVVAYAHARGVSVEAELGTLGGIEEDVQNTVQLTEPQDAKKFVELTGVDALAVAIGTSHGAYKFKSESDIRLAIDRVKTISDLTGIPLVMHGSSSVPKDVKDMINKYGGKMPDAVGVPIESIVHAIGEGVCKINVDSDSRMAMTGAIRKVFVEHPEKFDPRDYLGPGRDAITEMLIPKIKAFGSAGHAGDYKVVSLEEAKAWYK
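Giardia FBPA (40 nM reagent) was preincubated 10 min at RT with compound (up to 57.5 uM final), then substrate plus GAPDH/TPI/NAD/arsenate coupling system with diaphorase/resazurin was added; resorufin fluorescence (525/598 nm) was read after 20 min.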
An asterisk follows results filed as active; ? = inconclusive; / = not tested or not shown; [ ] = remark or other dose. Many of the other results were omitted from the sample, so hits are more common in it than they were. Unless noted, calls come from the whole dose curve; as a rule, active = well fitted curve in the direction sought with a large enough effect; inconclusive = small, poorly fitted or top-dose-only effect, or another doubt; inactive = no such curve, though single readings can be large; an effect the other way counts as inactive or inconclusive.

SMILES	RE007 growth inh	CHX counter	TbPYK inhibitor	LmPK inhibitor	Shiga toxin inh	FBPA Giardia inh
NC1=NC(=O)C(=Cc2ccccc2)S1	2.3%	/	-10.0%	/	/	/
COc1ccc(OCCNC(=O)c2ccccc2OCC(=O)Nc2ccc(NC(C)=O)cc2)cc1	16.4%	24.3*	0.7%	-2.1%	18.0	-0.9%
COc1ccc(CCNC(=O)CS(=O)Cc2nc(-c3ccc(C)cc3)oc2C)c(OC)c1 (configuration not stated)	/	/	-2.7%	/	/	/
Cc1ccccc1C(=O)Nc1cccc(N)c1	7.9%	17.6*	-7.1%	1.3%	30.5*	-20.5%
O=C(O)c1cccc(Nc2c3ccccc3nc3ccccc23)c1	-7.6%	107.1*	-1.8%	-6.9%	87.4*	?
O=C(/C=C\c1ccc(-c2cccc([N+](=O)[O-])c2)o1)N1CCOCC1	-13.1%	37.3*	-10.8%	-15.6%	60.9*	-0.7%
Nc1ncnc(SCc2c(F)cccc2Cl)n1	30.3%	-1.5	-14.1%	2.3%	21.8	2.6%
CC[C@H](C)[C@H](NC(=O)[C@H](Cc1ccc(O)cc1)NC(=O)[C@H](Cc1cnc[nH]1)NC(=O)[C@H](CCCNC(=N)N)NC(=O)[C@H](CC(C)C)NC(=O)[C@H](C)NC(=O)[C@H](CO)NC(=O)[C@H](Cc1ccc(O)cc1)NC(=O)[C@H](Cc1ccc(O)cc1)NC(=O)[C@H](CCCNC(=N)N)NC(=O)[C@H](C)NC(=O)[C@H](CCSC)NC(=O)[C@H](CC(=O)O)NC(=O)[C@H](CCC(=O)O)NC(=O)[C@H](C)NC(=O)[C@@H]1CCCN1C(=O)[C@H](C)NC(=O)[C@H](CC(=O)O)NC(=O)[C@H](CCC(=O)O)NC(=O)CNC(=O)[C@@H]1CCCN1C(=O)[C@H](CC(N)=O)NC(=O)[C@H](CC(=O)O)NC(=O)[C@@H]1CCCN1C(=O)[C@H](CCCCN)NC(=O)[C@H](CO)NC(=O)[C@@H]1CCCN1C(=O)[C@@H](N)Cc1ccc(O)cc1)C(=O)N[C@@H](CC(N)=O)C(=O)N[C@@H](CC(C)C)C(=O)N[C@@H](CC(C)C)C(=O)N[C@H](C(=O)N[C@@H](CCCNC(=N)N)C(=O)N1CCC[C@H]1C(=O)N[C@@H](CCCNC(=N)N)C(=O)N[C@@H](Cc1ccc(O)cc1)C(N)=O)[C@@H](C)O	/	8.4	/	/	16.8	-1.6%
COc1ccc(C2CC(c3cccs3)=NN2c2ccc(C=O)cc2)cc1 (configuration not stated)	-19.8%	45.9*	0.4%	3.1%	55.0*	-7.6%
CC(C)C[C@H](NC(=O)C1OC1C(=O)O)C(=O)NCCCCN=C(N)N (some centres not stated)	/	/	/	/	/	-1.5%
CCC(=O)N1CCc2cc(Br)cc(S(=O)(=O)CCC(=O)N(CC)Cc3ccccc3)c21	/	/	-2.7%	/	/	/
CC(C)c1ccc(OCC(=O)NCC(c2ccc(Cl)cc2)N2CCOCC2)cc1 (configuration not stated)	/	/	1.9%	/	/	/
Cc1cc(C)c(C(=O)/C=C/C=C/c2ccccc2)c(=O)[nH]1	-24.1%	24.9*	-7.4%	0.5%	51.6*	-12.3%
O=C(N/N=C/c1ccncc1)c1ccccn1	-14.2%	34.5*	-2.1%	-25.5%	72.2*	?
COc1ccccc1NC(=O)Nc1ccc(NC(=O)c2ccccc2O)cc1	-6.3%	7.8	-10.1%	2.5%	14.1	4.6%
Cc1ccccc1S(=O)(=O)Cc1ccc(C(=O)NCc2ccccc2Cl)o1	/	/	1.1%	/	/	/
CCOC(=O)Oc1ccc2c(=O)c(Oc3cc(C)cc(C)c3)coc2c1	-8.0%	1.3	4.4%	-0.3%	-17.5	8.1%
CCCc1ccc2oc(C(=O)N3CCNC(=O)C3CC(=O)OC)c(C)c2c1 (configuration not stated)	-0.2%	19.3*	-0.9%	-11.1%	-10.4	/
N=C(c1ccc([N+](=O)[O-])cc1)N1CCCCC1	12.8%	5.1	8.5%	0.1%	-12.8	0.0%
CCOc1ccc(NCc2cccn2-c2nnc(N3CCC(C(=O)NCCCN4CCCCC4)CC3)s2)cc1	-11.0%	16.7*	4.6%	7.9%	22.7*	/
Cc1ccc(C)c(NC(=S)NNC(=O)c2csc(C(C)C)c2)c1	2.0%	18.5*	-1.4%	-3.8%	27.6	4.3%
Cc1ccc2nc(SCC(=O)N3CCOCC3)[nH]c2c1	8.8%	38.3*	-6.3%	11.9%	55.9*	-3.1%
CC(C)Oc1ccc(C(=O)CCN2CCOCC2)cc1	?	/	-15.1%	/	/	/
CN(C)c1ccc(NC(=O)c2sc(SCC(=O)Nc3ccc(Br)cc3)nc2N)cc1	5.5%	-2.7	-2.5%	-0.3%	23.8	3.5%
Cn1cc(C(=O)Nc2ccccn2)c(=O)c2ccccc21	20.0%	19.7*	0.7%	-1.4%	47.3*	-4.0%
SMILES	RE007 growth inh	CHX counter	TbPYK inhibitor	LmPK inhibitor	Shiga toxin inh	FBPA Giardia inh
COc1cccc(NC2=Nc3cccc4cccc2c34)c1	/	21.4*	-7.3%	0.8%	23.8	-14.4%
COc1ccc(NC(=O)CN2C(=O)CSc3ccc(S(=O)(=O)N(C)C)cc32)cc1Cl	/	/	-15.2%	/	/	/
CCn1nc(C(=O)Nc2ccc3c(c2)OCCO3)c2ccccc2c1=O	0.4%	/	3.9%	/	/	/
C=C(C)CNC(=O)c1ccc(OC2CCN(S(=O)(=O)N(C)C)CC2)cc1	1.3%	19.6*	13.5%	-1.7%	11.3	-2.1%
O=C(c1cccc(Cl)c1)N1CCC(c2nc3c(nnn3Cc3ccc(F)cc3F)c(=O)[nH]2)CC1	/	/	-0.9%	/	/	/
O=C(NCc1ccc(Cl)cc1Cl)C1CCN(S(=O)(=O)c2ccc3c(c2)OCCCO3)CC1	10.0%	18.7*	-13.3%	-2.8%	14.9	3.1%
CCN1C(=O)[C@H]2[C@H]3[C@H](O)[C@H](O)C/C(=N/OC/C=C(\C)CCC=C(C)C)[C@H]3CC[C@@H]2C1=O	/	/	/	/	/	-3.5%[12.9 µM]
Cc1cccc(NC(=S)c2nc3ccccc3s2)c1	-11.2%	27.8*	-11.7%	-22.0%	86.4*	-1.4%
Cn1c(-c2sccc2OCc2ccc(Cl)cc2Cl)n[nH]c1=S	18.3%	2.0	3.55µM*	?	-18.5	2.0%
Cc1ccccc1-c1nc2ccccc2o1	-22.5%	10.6	-1.5%	-7.5%	-3.0	2.3%
COc1ccccc1Cn1nc(C(=O)O)c2ccccc2c1=O	7.0%	19.6*	-3.0%	-6.6%	43.0*	-4.2%
O=C(CSc1nnc(NCc2ccccc2)s1)c1ccco1	6.3%	15.6	-10.8%	-7.0%	78.0*	-5.4%
Cc1cccc(CSc2nc3ccncc3n2CC(=O)Nc2ccc(C)c(C)c2)c1	/	27.3*	/	0.0%	29.2	5.5%
CC(=O)N1c2ccccc2[C@@H](C)[C@@H]1C	-9.3%	/	-9.0%	/	/	/
COCCN(CCOC)c1nc(C)nc2c1nc(-c1ccccc1)n2CCCN(C)C	/	/	/	/	/	0.3%
COc1cccc(NC(=O)C(CCSC)NC(=O)C2CCC(C)CC2)c1 (configuration not stated)	/	/	-0.8%	/	/	/
Cc1nc2sccn2c1-c1csc(NCc2ccccc2)n1	1.5%	14.4	7.0%	-4.2%	29.0	-21.2%
O=C1CC(Sc2nnnn2-c2ccccc2)C(=O)N1c1cccc(Cl)c1 (configuration not stated)	7.08µM*	20.5*	?	0.6%	24.4	-25.8%
N#CCCS(=O)(=O)c1ccccc1	/	/	/	/	/	5.5%
